# Laboratory results as given in ChEMBL document CHEMBL4513216, “Probing the Open Global Health Chemical Diversity Library for Multistage-Active Starting Points for Next-Generation Antimalarials” (ACS Infect Dis, 2020).
# Out of some 69,000 compounds screened, about 8,600 (12%) showed an effect of 50% or more. This is one part of a sample in which strong results are shown more often than they occur.
# Test system: Plasmodium berghei
# Experiment: Screen against P. berghei liver stage (PbLuc), transformed with Luciferase, at 10uM
# Assay type: functional, HepG2
# Conditions: tested at 10 uM
row,SMILES,INHIBITION [%]
1,COc1c(C2CCCN2CC(=O)Nc2ccncc2)c(C)nn1C (configuration not stated),21.6
2,COc1ccc(CC(C)(O)CNC(=O)Cc2ccc(F)cc2)cc1 (configuration not stated),77.6
3,Cc1noc([C@H]2C[C@H]3CN(C(=O)C4CCOCC4)CC[C@@H]3O2)n1,59
4,CNc1ncc(CN(C)C(=O)c2cccc(CC3CCNCC3)c2)cn1,19.1
5,O=C(CCc1ccccc1F)N1CCC(Nc2cccnn2)CC1,1.78
6,Cc1nocc1C(=O)N1CCOC2(COCCN(C(C)C)C2)C1 (configuration not stated),20.6
7,CCn1ncc2c1C(COC)CN(Cc1ccc(F)cc1)C2 (configuration not stated),-2.35
8,CO[C@H]1CN(Cc2ccc(F)cc2)CC[C@@]12CCCO2,25.6
9,COc1cc(CN2CC[C@H](NC(C)=O)[C@@H](O)CC2)ccc1F,-13.7
10,O=C(Cn1cc(I)cn1)N1CCNC1=O,-28
11,CN(Cc1ccccc1F)C(=O)c1cc(Cl)c[nH]1,15.4
12,c1cnnc(-c2noc(CCN3CCCO3)n2)c1,-8.51
13,CS(=O)(=O)N1CCCC(n2nnn(-c3ccccc3)c2=O)C1 (configuration not stated),17.55
14,OC(CN(Cc1ccccc1)Cc1ccon1)c1ccco1 (configuration not stated),-21
15,CC(NC(=O)Nc1ccc(-n2cncn2)cc1)C(=O)NC(C)(C)C (configuration not stated),41.4
16,CNCC(=O)N1CCCC1c1n[nH]cc1-c1ccccc1F (configuration not stated),-16
17,COC[C@@]12CCC[C@@H]1CN(C(=O)CN(C)C)C2,56.4
18,O=C1CC2(CCN(CCO)C2)CN1c1cccc(F)c1 (configuration not stated),-9.02
19,COC(=O)C1CN(Cc2ccn(-c3ccc(F)cc3)n2)CCO1 (configuration not stated),-173
20,CN(C)S(=O)(=O)Nc1ccc(Oc2ccc3c(c2)OCO3)cc1,41.2
21,O=C(NCCNc1ncccn1)C1CC(=O)N(C2CCCC2)C1 (configuration not stated),21.6
22,O=C(Cc1ccsc1)N1C[C@H]2CCC[C@@]2(COCc2ccccn2)C1,63.8
23,COCC1CC2(CCN(Cc3ccccn3)CC2)CN1C(C)C (configuration not stated),-2.27
24,CC(C)c1nn(C)c(Cl)c1CNCc1ccc2c(c1)OCO2,27.8

row,SMILES,INHIBITION [%]
1,CN(C)CC(=O)N1CCC2(CCc3ccc(-c4ccncc4)cc32)CC1,21.6
2,Cc1nc(Cn2c3c(ccc2=O)CC(N)CC3)cs1 (configuration not stated),9.65
3,O=C(CC1CC1)NC1CCc2c(ccc(=O)n2CC2CC2)C1 (configuration not stated),-5.63
4,Cc1ccc(F)c(C(=O)N2CCC(Nc3ccc(C)nn3)CC2)c1,-15.5
5,CCn1cnnc1C1CCN(C(=O)c2ccc3cc[nH]c3c2)CC1,30.8
6,Cc1nc(NCc2cccnc2)c2c(n1)c(C)nn2C,1.81
7,CNc1nc(C(=O)N2CCCC(COc3ccc(F)cc3)C2)cs1 (configuration not stated),44.9
8,CC(=O)N1CCN(CCNS(=O)(=O)c2ccc(C)c(F)c2)CC1,-3.95
9,Cn1nc(-c2ccc(Cl)cc2)c(Br)c1C(=O)O,65.6
10,O=C(c1ccc(F)cc1)N1CC[C@H]2[C@H]1CCN2CC1CCOCC1,64.9
11,Cc1nn(C)cc1C1=NS(=O)(=O)N(C)C(C(=O)Nc2ccc(Cl)cc2)=C1,77.7
12,COCCn1ccc(NC(=O)Nc2cccnc2)n1,25.3
13,O=C(NC1CC1)c1ccc2ccc(N3CCN(CC4CC4)CC3)n2c1,34.9
14,CC(=O)Nc1ccc(CNCC(O)c2ccc(Cl)cc2)cc1 (configuration not stated),45.7
15,Cc1cc(C)nc(N2CCC(NCCSc3nnnn3C)CC2)n1,35.1
16,O=C(COc1ccc(F)cc1)N1CCO[C@H]2[C@@H](OCC3CC3)CC[C@@H]21,59.3
17,Cc1ccccc1CCCN(Cc1ccccn1)S(C)(=O)=O,51
18,O=C(NC1CC1)[C@@H]1CCO[C@@H]2CCN(CCc3ccccc3)C[C@@H]21,27.3
19,O=C(NCc1cn2c(n1)CN(Cc1cccc(F)c1)CC2)C1CCC1,-14.4
20,Cc1noc(C)c1CN(C)C(=O)Cn1c(=O)n(C)c2ccccc21,26.8
21,Fc1ccc(-c2nc(CNC3CCc4ncnn4C3)cs2)cc1 (configuration not stated),48.8
22,CC(=O)N1CCC1c1cc(NC2CCOCC2)nc(C)n1 (configuration not stated),11.65
23,Cc1ccc(Cl)c(C)c1NC(=O)N1CCCN(Cc2ccccn2)CC1,46.3
24,CNC(=O)CCc1cc(C2CCNCC2)nc(C)n1,27.8

row,SMILES,INHIBITION [%]
1,Cc1ccc(C(=O)N2C[C@@H]3CC[C@H]2CN(S(=O)(=O)N(C)C)C3)c(O)c1,24.7
2,Fc1cccc(C(NCc2ncc[nH]2)c2ccccn2)c1 (configuration not stated),-13.2
3,Cc1ccccc1C(C#N)NC(=O)CCCOc1cccnc1 (configuration not stated),31.2
4,COCCCN(CCOC)C(=O)Nc1ccc(C)cc1C,7.9
5,CCCc1noc(CNc2cc(C[S+](C)[O-])ccc2Cl)n1 (configuration not stated),30.9
6,CC(C)NC(=O)[C@H]1C[C@H]2CN(C(=O)NCc3ccccc3)C[C@@H]1O2,-43.8
7,CC(=O)Nc1nc(C(=O)N2CCCC(n3nc(C)nc3C)C2)cs1 (configuration not stated),53.9
8,CC(CNC(=O)c1c[nH]nn1)Oc1ccc(Cl)cc1 (configuration not stated),51.6
9,Cc1nnsc1C(=O)NCc1cccnc1N1CCCC(O)C1 (configuration not stated),66.3
10,CN(C)CC(=O)N1CCC2(CC1)CN(c1ncccn1)CCO2,83.5
11,CC(C)(C)n1cc(C(=O)N2CCN(Cc3cccnc3)CC2)cn1,-39.67
12,Cc1nn(C)c(N(C)C)c1CNCc1ccccc1Cn1ccnc1,27.6
13,Cc1cc(N(C)CCOc2ccccc2F)nc(N)n1,65.7
14,O=C([C@@H]1COC[C@H]2CN(C3CCCCC3)C[C@H]21)N1CCOCC1,7.7
15,C[C@H]1CN(C)C[C@@]12COCCN(C(=O)Cc1ccccc1)C2,-21.7
16,CCc1nnc2n1CCN(Cc1csc(Cc3ccccc3)n1)C2,19.2
17,CCNC(=O)c1nnc2ccc(N3CCOCC3)cc2n1,30
18,Cc1cccc(N(CC(=O)N2CCCCC2)C(=O)C2CCCO2)c1 (configuration not stated),-84.1
19,CC(=O)N1CCCN(C(=O)Nc2ccccc2N2CCOC2=O)CC1,1.37
20,Cc1sc2nc(CCN)nc(N3CCC(N4CCCC4)CC3)c2c1C,39.6
21,CC(C)S(=O)(=O)N1C[C@@H](O)[C@H](N(C)Cc2ccc(F)cc2)C1,30.75
22,N#CCCN(Cc1ccco1)C(=O)c1ccc(OCC2CC2)cc1,69.5
23,CN(C)C(=O)NCC(=O)N1CCCC2(CCC(=O)N(CC3CC3)C2)C1 (configuration not stated),24.9
24,CC(c1ccccc1)N(C)C(=O)CN1CCN(c2cnccn2)CC1 (configuration not stated),47.2
